For orientation: viability means a read-out of living cells in per cent, often relative to untreated cells.

Results filed as inconclusive are left out. Unmarked numbers belong to inactive results. Activity calls are given as the source filed them. The call rests on the fitted dose curve; in most records, active means well fitted curve in the direction sought with a large enough effect; inconclusive means small, poorly fitted or top-dose-only effect, or another doubt; inactive means no such curve, though single readings can be large; an effect the other way counts as inactive or inconclusive.

For twelve molecules, Potency and viability results are on record in PubChem BioAssay (NCATS).

A short description of experiment [1]: Quantitative High-Throughput drug screen in 47 multiple myeloma cell lines against the NCATS MIPE library collection: KMS20_JCRB cell viability assay (AID 1918973). Further: nearly all actives have a fitted effect of over 45% in size. Further: potency means the concentration at half of the fitted maximal effect. In outline:
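CellTiter-Glo luminescence (ATP) after 48 h compound exposure, 37C/5% CO2; 500 cells/well; MIPE 4.0 approved/investigational drugs pinned in; DMSO = 100%, media only = 0% viability.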

The nature of experiment [2]: Quantitative High-Throughput drug screen in 47 multiple myeloma cell lines against the NCATS MIPE library collection: KMS26_JCRB cell viability assay (AID 1918975). Further: nearly all actives have a fitted effect of over 45% in size. Further: potency means the concentration at half of the fitted maximal effect. In outline: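 Myeloma cell lines, 500 cells per well, exposed to MIPE 4.0 library compounds for 48 h at 37C, 5% CO2. Viability from ATP by CellTiter-Glo luminescence; normalised to DMSO (100%) and media-only (0%) wells.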

Experiment [3] is described as follows: Quantitative High-Throughput drug screen in 47 multiple myeloma cell lines against the NCATS MIPE library collection: MMM1_PLB cell viability assay (AID 1918976). Further: nearly all actives have a fitted effect of over 35% in size. Further: potency means the concentration at half of the fitted maximal effect. The procedure, abridged:
(§1)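 500 cells/well; MIPE 4.0 drugs pin-transferred; 48 h, 37C, 5% CO2. CellTiter-Glo, 5 min RT, luminescence. Controls: DMSO 100%, media 0%.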

The nature of experiment [4]: Quantitative High-Throughput drug screen in 47 multiple myeloma cell lines against the NCATS MIPE library collection: NCIH929_DSMZ cell viability assay (AID 1918978). Further: potency means the concentration at half of the fitted maximal effect; nearly all actives have a fitted effect of over 35% in size. In outline:
as §1

A short description of experiment [5]: Quantitative High-Throughput drug screen in 47 multiple myeloma cell lines against the NCATS MIPE library collection: KMS28PE_JCRB cell viability assay (AID 1918983). Further: nearly all actives have a fitted effect of over 35% in size. Further: potency means the concentration at half of the fitted maximal effect. In outline: as §1
A short description of experiment [6]: Quantitative High-Throughput drug screen in 47 multiple myeloma cell lines against the NCATS MIPE library collection: OCIMY5_PLB cell viability assay (AID 1918988). Further: nearly all actives have a fitted effect of over 65% in size. Further: potency means the concentration at half of the fitted maximal effect. In outline:
as §1

A short description of experiment [7]: Quantitative High-Throughput drug screen in 47 multiple myeloma cell lines against the NCATS MIPE library collection: OPM1_PLB cell viability assay (AID 1918989). Further: potency means the concentration at half of the fitted maximal effect; nearly all actives have a fitted effect of over 40% in size. The procedure, abridged: as §1
Experiment [8] is described as follows: Quantitative High-Throughput drug screen in 47 multiple myeloma cell lines against the NCATS MIPE library collection: SKMM1_PLB cell viability assay (AID 1919863). Further: nearly all actives have a fitted effect of over 35% in size. Further: potency means the concentration at half of the fitted maximal effect. The note with it: SKMM1 myeloma viability, CellTiter-Glo ATP, 48 h; viability: active compounds read low. The procedure, abridged:
as §1
(ATP-based viability assays read luminescence as a measure of living cells.)

Experiment [9] in a line: Quantitative High-Throughput drug screen in 47 multiple myeloma cell lines against the NCATS MIPE library collection: U266_ATCC cell viability assay (AID 1919864). The procedure, abridged:
as §1

A short description of experiment [10]: Quantitative High-Throughput drug screen in 47 multiple myeloma cell lines against the NCATS MIPE library collection: XG6_PLB cell viability assay (AID 1919865). Further: potency means the concentration at half of the fitted maximal effect; nearly all actives have a fitted effect of over 40% in size. The procedure, abridged:
as §1

Experiment [11] in a line: Quantitative High-Throughput drug screen in 47 multiple myeloma cell lines against the NCATS MIPE library collection: OCIMY1_PLB cell viability assay (AID 1918979). Further: nearly all actives have a fitted effect of over 35% in size. Further: potency means the concentration at half of the fitted maximal effect. The procedure, abridged:
as §1

A short description of experiment [12]: Quantitative High-Throughput drug screen in 47 multiple myeloma cell lines against the NCATS MIPE library collection: MM1R_ATCC cell viability assay (AID 1918981). The procedure, abridged:
as §1

Experiment [13] in a line: Quantitative High-Throughput drug screen in 47 multiple myeloma cell lines against the NCATS MIPE library collection: KMS34_JCRB cell viability assay (AID 1918985). Further: nearly all actives have a fitted effect of over 40% in size. Further: potency means the concentration at half of the fitted maximal effect. In outline:
as §1

The nature of experiment [14]: Quantitative High-Throughput drug screen in 47 multiple myeloma cell lines against the NCATS MIPE library collection: MM1S_ATCC cell viability assay (AID 1918980). Further: potency means the concentration at half of the fitted maximal effect; nearly all actives have a fitted effect of over 45% in size. In outline:
as §1

Experiment [15] can be described thus: Quantitative High-Throughput drug screen in 47 multiple myeloma cell lines against the NCATS MIPE library collection: L363_DSMZ cell viability assay (AID 1918984). Further: nearly all actives have a fitted effect of over 40% in size. Further: potency means the concentration at half of the fitted maximal effect. To be noted: L363 myeloma viability, CellTiter-Glo ATP luminescence, 48 h; viability (% of control): at 45.8 µM (top of the series). In outline:
as §1

A short description of experiment [16]: Quantitative High-Throughput drug screen in 47 multiple myeloma cell lines against the NCATS MIPE library collection: OCIMY7_PLB cell viability assay (AID 1918987). Further: potency means the concentration at half of the fitted maximal effect; nearly all actives have a fitted effect of over 65% in size. The note with it: OCI-MY7 myeloma viability, CellTiter-Glo ATP, 48 h; viability (% of DMSO): at 45.8 µM (top of the series). The procedure, abridged: as §1
Experiment [17] is described as follows: Quantitative High-Throughput drug screen in 47 multiple myeloma cell lines against the NCATS MIPE library collection: XG1_PLB cell viability assay (AID 1919866). In outline: as §1
Experiment [18] is described as follows: Quantitative High-Throughput drug screen in 47 multiple myeloma cell lines against the NCATS MIPE library collection: MOLP8_DSMZ cell viability assay (AID 1918977). Further: nearly all actives have a fitted effect of over 45% in size. Further: potency means the concentration at half of the fitted maximal effect. The procedure, abridged: as §1
The nature of experiment [19]: Quantitative High-Throughput drug screen in 47 multiple myeloma cell lines against the NCATS MIPE library collection: LP1_DSMZ cell viability assay (AID 1918982). Further: nearly all actives have a fitted effect of over 35% in size. In outline:
as §1

For `Cc1ccccc1C(=O)c1ccc(Nc2ccc(Br)cc2N)cc1Cl`, the Potency in experiment [1] was 14.8 µM (active); in [2] it was 5.26 µM (active); in experiment [3], 16.6 µM (active); in experiment [4] it was 23.5 µM (active); in experiment [5], 14.8 µM (active); in experiment [6], 10.5 µM (active). Further, the Potency in [7] was 16.6 µM (active); in experiment [8] it was 16.6 µM (active); in [9], 11.8 µM (active); in [10] it was 18.7 µM (active).
For the molecule `CCOC(=O)N1c2ccc(C(F)(F)F)cc2[C@@H](N(Cc2cc(C(F)(F)F)cc(C(F)(F)F)c2)C(=O)OC)C[C@H]1CC`, the Potency entry in experiment [1] was “inactive”. For the same molecule, the Potency in experiment [2] was 3.32 µM (active); in experiment [3] it was 8.33 µM (active); in experiment [4], 8.33 µM (active); in experiment [11] it was 16.6 µM (active); in experiment [12] it was 2.96 µM (active); in experiment [5], 4.69 µM (active). Also, the Potency in [13] was 5.26 µM (active); in [6], 4.69 µM (active); in [7] it was 3.32 µM (active).
Consider `NC(=O)c1noc([C@H](CCCC2CCCCC2)CC(=O)NO)n1`, for which the Potency in experiment [1] was 18.7 µM (active); in [2], 11.8 µM (active); in [3] it was 16.6 µM (active); in experiment [4] it was 14.8 µM (active); in [14], 16.6 µM (active); in experiment [16] it was 3.32 µM (active). The Potency is 16.6 µM (active) in experiment [6]; 23.5 µM (active) in experiment [7]; 13.2 µM (active) in experiment [8]; 20.9 µM (active) in experiment [9]; 23.5 µM (active) in experiment [10]; 16.6 µM (active) in experiment [17]. The Potency entry in experiment [5] and in experiment [15] was “inactive” each time.
Turning to `Cc1cccc(-c2[nH]c(C(C)(C)C)nc2-c2ccc3c(c2)OCO3)n1`, the Potency in experiment [1] was 2.35 µM (active); in experiment [2], 16.6 µM (active); in experiment [3], 16.6 µM (active); in [18], 6.62 µM (active); in [14], 16.6 µM (active); in experiment [5], 20.9 µM (active). Also, the Potency is 18.7 µM (active) in experiment [13]; 9.35 µM (active) in [16]; 14.8 µM (active) in [6]; 1.87 µM (active) in experiment [7]; 20.9 µM (active) in experiment [8]; 16.6 µM (active) in experiment [9]. In addition, the Potency was 2.96 µM (active) in [10] and 1.05 µM (active) in experiment [17].
Consider `NC1(C(=O)N[C@@H](CCO)c2ccc(Cl)cc2)CCN(c2ncnc3[nH]ccc23)CC1`, for which the Potency in [1] is 1.18 µM (active); in experiment [2], 0.209 µM (active); in experiment [3] it was 0.0105 µM (active); in experiment [14] it was 0.0833 µM (active); in [12], 0.148 µM (active); in [5], 0.372 µM (active). In addition, the Potency in [15] is 0.235 µM (active); in [13], 8.33 µM (active); in experiment [16], 3.72 µM (active); in experiment [6], 5.26 µM (active); in experiment [7] it was 1.48 µM (active); in experiment [8] it was 5.9 µM (active). Also, the Potency in experiment [10] was 20.9 µM (active); in experiment [17] it was 4.18 µM (active).
On to `CN1N=C(N)c2cn([C@@H]3O[C@H](COP(=O)(O)O)[C@@H](O)[C@@H]3O)c3ncnc1c23`, for which the Potency in [1] was 1.32 µM (active); in experiment [2], 0.0132 µM (active); in experiment [3], 0.469 µM (active); in experiment [4] it was 0.0469 µM (active); in experiment [12], 5.9 µM (active); in experiment [5], 0.833 µM (active). Also, the Potency in experiment [13] is 0.833 µM (active); in experiment [16] it was 2.09 µM (active); in experiment [6] it was 0.296 µM (active); in experiment [7] it was 0.469 µM (active); in experiment [8], 1.32 µM (active); in experiment [9], 5.26 µM (active).
Turning to `CN(C(Cc1ccc(OS(=O)(=O)c2cccc3cnccc23)cc1)C(=O)N1CCN(c2ccccc2)CC1)S(=O)(=O)c1cccc2cnccc12` (stereo not given), the Potency in experiment [1] is 2.64 µM (active); in experiment [2], 14.8 µM (active); in experiment [3], 5.9 µM (active); in [4] it was 16.6 µM (active); in experiment [11], 7.43 µM (active); in experiment [12], 16.6 µM (active). For the same molecule, the Potency in [5] was 10.5 µM (active); in experiment [16], 4.69 µM (active); in experiment [6], 13.2 µM (active); in experiment [7] it was 3.72 µM (active); in experiment [8] it was 9.35 µM (active); in experiment [9], 13.2 µM (active). In addition, the Potency in [10] is 13.2 µM (active).
Consider `C[C@@]1(C(=O)Nc2ccc(F)nc2)CCCN1c1nc(Nc2cc(C3CC3)[nH]n2)c2cccn2n1`, for which the Potency in experiment [1] is 0.0743 µM (active); in experiment [2], 0.0066 µM (active); in [3] it was 0.0209 µM (active); in experiment [4] it was 0.0235 µM (active); in [14] it was 0.0469 µM (active); in experiment [12] it was 0.0166 µM (active). For the same molecule, the Potency in experiment [5] is 0.0296 µM (active); in [16] it was 0.0743 µM (active); in experiment [6] it was 0.118 µM (active); in [8], 1.48 µM (active); in experiment [10], 0.0332 µM (active); in [17] it was 0.0743 µM (active).
Take `CC(=O)Nc1cccc(-n2c(=O)n(C3CC3)c(=O)c3c(Nc4ccc(I)cc4F)n(C)c(=O)c(C)c32)c1`: the Potency in experiment [1] was 0.0118 µM (active); in [3], 7.43 µM (active); in experiment [4], 0.0187 µM (active); in experiment [11], 0.0033 µM (active); in experiment [5], 8.33 µM (active); in [15] it was 5.9 µM (active). Besides, the Potency in experiment [16] is 0.0132 µM (active); in experiment [7], 0.296 µM (active); in experiment [8], 3.72 µM (active); in experiment [9], 1.48 µM (active); in experiment [10], 0.332 µM (active). The Potency entry in [2], in [13] and in experiment [6] was “inactive” in each case.
As for `O=S(=O)(NCCNCC=Cc1ccc(Br)cc1)c1cccc2cnccc12`, the Potency in experiment [1] is 11.8 µM (active); in experiment [2] it was 13.2 µM (active); in [3], 20.9 µM (active); in [14], 3.72 µM (active); in experiment [12] it was 20.9 µM (active); in experiment [5], 18.7 µM (active). The Potency in [15] is 2.96 µM (active); in experiment [6] it was 14.8 µM (active); in experiment [8] it was 18.7 µM (active); in [10], 2.64 µM (active); in experiment [17], 5.26 µM (active).
In the case of `Cc1ccc2c(=O)c3cccc(CC(=O)O)c3oc2c1C`, the Potency is 33.2 µM (active) in experiment [1]; 20.9 µM (active) in [2]; 14.8 µM (active) in experiment [14]; 18.7 µM (active) in experiment [12]; 26.4 µM (active) in experiment [16]; 18.7 µM (active) in experiment [6]. Moreover, the Potency in [9] is 18.7 µM (active). The Potency entry in experiment [3], in experiment [11], in experiment [19] and in experiment [5] was “inactive” in each case.
On to `CC(C)CN(C[C@H](O)[C@H](Cc1ccccc1)NC(=O)O[C@H]1CCOC1)S(=O)(=O)c1ccc(N)cc1`, for which the Potency in experiment [1] is 16.6 µM (active); in experiment [2], 8.33 µM (active); in experiment [14] it was 16.6 µM (active); in experiment [12], 16.6 µM (active); in experiment [6], 2.96 µM (active); in experiment [7] it was 26.4 µM (active). Moreover, the Potency entry in experiment [18], in experiment [11] and in experiment [13] was “inactive” throughout. The viability in experiment [8] is 121%.
